The target of test [1] is T1, Mitogen-activated protein kinase 12 (Homo sapiens) (UniProt P53778).
T1 sequence (whole entry): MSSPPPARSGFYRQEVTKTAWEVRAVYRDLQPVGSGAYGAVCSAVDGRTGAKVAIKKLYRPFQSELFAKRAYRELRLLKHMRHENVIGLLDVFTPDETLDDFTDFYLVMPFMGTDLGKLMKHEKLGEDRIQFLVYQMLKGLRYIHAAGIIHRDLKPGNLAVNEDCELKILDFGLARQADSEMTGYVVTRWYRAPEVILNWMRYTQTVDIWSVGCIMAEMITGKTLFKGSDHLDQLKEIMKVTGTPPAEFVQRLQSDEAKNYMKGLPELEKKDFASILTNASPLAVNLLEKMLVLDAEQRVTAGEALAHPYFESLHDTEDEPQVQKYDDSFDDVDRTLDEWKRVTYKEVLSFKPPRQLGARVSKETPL
The conditions noted are these: at 1 µM.

For test [2], the target named is T1, Mitogen-activated protein kinase 12 (Homo sapiens). The conditions noted are these: at 10 µM.
Test [3] has as its target T2, Serine/threonine-protein kinase Sgk3 (Homo sapiens) (UniProt Q96BR1).
T2 sequence (whole entry): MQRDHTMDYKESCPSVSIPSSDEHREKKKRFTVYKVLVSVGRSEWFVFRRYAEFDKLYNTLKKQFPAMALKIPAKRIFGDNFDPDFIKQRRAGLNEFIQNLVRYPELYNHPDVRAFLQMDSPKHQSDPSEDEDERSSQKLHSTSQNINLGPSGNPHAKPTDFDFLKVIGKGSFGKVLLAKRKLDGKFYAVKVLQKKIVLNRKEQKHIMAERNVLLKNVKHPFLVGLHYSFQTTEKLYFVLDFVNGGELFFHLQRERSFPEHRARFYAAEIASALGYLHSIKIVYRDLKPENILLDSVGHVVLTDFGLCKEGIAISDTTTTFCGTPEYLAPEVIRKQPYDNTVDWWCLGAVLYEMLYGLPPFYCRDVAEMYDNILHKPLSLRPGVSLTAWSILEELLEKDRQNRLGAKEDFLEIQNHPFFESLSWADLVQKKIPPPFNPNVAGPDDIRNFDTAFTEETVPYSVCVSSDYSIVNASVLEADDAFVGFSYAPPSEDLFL
The settings on record: at 1 µM.

The target in test [4] is T3, Serine/threonine-protein kinase Sgk1 (Homo sapiens) (UniProt O00141).
T3 sequence (whole entry): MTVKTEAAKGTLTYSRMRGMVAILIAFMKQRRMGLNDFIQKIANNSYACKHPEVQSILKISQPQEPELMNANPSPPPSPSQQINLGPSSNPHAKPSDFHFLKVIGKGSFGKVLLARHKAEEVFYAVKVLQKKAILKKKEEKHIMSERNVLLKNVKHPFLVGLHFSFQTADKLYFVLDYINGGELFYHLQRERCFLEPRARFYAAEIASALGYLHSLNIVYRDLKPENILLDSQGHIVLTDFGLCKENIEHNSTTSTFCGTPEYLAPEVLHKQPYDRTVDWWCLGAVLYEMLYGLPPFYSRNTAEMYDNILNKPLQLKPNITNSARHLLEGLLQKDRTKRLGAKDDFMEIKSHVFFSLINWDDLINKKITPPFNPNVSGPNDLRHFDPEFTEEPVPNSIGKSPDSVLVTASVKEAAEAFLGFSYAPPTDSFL
The settings on record: at 1 µM.

Test [5] has as its target T3, Serine/threonine-protein kinase Sgk1 (Homo sapiens). The conditions noted are these: at 10 µM.
Test [6] concerns the target T4, Serine/threonine-protein kinase Sgk2 (Homo sapiens) (UniProt Q9HBY8).
T4 sequence (whole entry): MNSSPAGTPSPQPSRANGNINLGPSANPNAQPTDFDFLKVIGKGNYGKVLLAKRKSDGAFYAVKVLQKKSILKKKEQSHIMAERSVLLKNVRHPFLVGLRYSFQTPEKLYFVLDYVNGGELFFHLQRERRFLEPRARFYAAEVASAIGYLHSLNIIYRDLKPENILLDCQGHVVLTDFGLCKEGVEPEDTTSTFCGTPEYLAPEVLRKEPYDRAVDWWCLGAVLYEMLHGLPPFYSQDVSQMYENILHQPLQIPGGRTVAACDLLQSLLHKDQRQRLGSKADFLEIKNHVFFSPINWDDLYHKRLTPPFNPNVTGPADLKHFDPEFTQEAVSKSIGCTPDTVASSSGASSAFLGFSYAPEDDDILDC
The settings on record: at 1 µM.

The target of test [7] is T4, Serine/threonine-protein kinase Sgk2 (Homo sapiens). The settings on record: at 10 µM.
The target in test [8] is T2, Serine/threonine-protein kinase Sgk3 (Homo sapiens). The conditions noted are these: at 10 µM.
The target in test [9] is Serine/threonine-protein kinase SIK1 (Homo sapiens) (UniProt P57059). The conditions noted are these: at 1 µM.
Test [10] shares this target. The conditions noted are these: at 10 µM.
For test [11], the target named is SRSF protein kinase 1 (Homo sapiens) (UniProt Q96SB4). The settings on record: at 1 µM.
Test [12] shares this target. The conditions noted are these: at 10 µM.

Sequence of SRSF protein kinase 1 (Homo sapiens) (Q96SB4 whole entry): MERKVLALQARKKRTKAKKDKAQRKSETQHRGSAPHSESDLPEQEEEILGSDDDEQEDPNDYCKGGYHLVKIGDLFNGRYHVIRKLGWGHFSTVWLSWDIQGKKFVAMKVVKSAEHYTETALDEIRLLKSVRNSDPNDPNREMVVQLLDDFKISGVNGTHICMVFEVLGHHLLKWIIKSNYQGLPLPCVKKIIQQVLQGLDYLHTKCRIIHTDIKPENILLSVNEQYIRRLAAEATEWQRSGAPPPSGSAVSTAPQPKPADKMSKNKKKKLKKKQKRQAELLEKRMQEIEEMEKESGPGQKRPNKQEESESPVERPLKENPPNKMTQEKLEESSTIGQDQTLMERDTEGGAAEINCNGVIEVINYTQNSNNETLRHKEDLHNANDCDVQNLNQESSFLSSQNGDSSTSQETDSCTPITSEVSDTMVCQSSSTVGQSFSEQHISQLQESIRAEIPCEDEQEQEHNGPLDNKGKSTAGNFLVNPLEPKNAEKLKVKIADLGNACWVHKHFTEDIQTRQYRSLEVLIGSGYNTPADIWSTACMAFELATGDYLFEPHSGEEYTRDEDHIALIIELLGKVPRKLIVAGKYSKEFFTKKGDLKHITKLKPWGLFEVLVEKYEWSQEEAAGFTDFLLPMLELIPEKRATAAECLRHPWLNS
Sequence of Serine/threonine-protein kinase SIK1 (Homo sapiens) (P57059 whole entry): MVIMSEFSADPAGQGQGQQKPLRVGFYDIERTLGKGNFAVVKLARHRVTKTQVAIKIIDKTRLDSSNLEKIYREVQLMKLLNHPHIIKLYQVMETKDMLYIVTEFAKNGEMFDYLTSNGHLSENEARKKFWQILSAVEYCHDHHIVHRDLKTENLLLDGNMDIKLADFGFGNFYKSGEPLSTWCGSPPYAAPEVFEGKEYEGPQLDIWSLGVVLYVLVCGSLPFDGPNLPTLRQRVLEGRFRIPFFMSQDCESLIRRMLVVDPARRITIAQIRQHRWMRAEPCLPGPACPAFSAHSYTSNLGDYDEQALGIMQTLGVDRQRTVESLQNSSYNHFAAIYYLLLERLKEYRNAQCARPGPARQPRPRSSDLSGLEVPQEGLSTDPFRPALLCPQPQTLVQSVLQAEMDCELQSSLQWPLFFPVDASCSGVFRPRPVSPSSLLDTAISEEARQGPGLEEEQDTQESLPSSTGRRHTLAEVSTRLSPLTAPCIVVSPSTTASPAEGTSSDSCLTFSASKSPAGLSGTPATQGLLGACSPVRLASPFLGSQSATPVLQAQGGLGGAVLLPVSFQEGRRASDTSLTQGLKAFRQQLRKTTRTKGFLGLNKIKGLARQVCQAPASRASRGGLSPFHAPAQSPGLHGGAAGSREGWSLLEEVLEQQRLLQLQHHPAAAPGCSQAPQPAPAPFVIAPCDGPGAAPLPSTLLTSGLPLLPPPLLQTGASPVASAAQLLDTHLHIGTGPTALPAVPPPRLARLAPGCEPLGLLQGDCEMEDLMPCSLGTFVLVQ

With `c1ccc(-c2cnc(Nc3ccc(OCCN4CCCC4)cc3)s2)cc1`, the residual activity in test [1] was 115%; in test [2], 100%.
For the molecule `Cc1ccc(NC2=CC(=O)c3sc(C)nc3C2=O)cc1`, the values for the residual activity in [1], in test [2] and in [3] were 87%, 102% and 96%, respectively.
For `Cn1sc(=O)n(Cc2ccccc2)c1=O` the same measures were 90%, 97% and 99%.
In the same order, the values of `Oc1ccc(Nc2nc(-c3ccc(Cl)cc3)cs2)cc1` are 112%, 100% and 112%.
In the same order, the values of `Cc1nc2cc3nc(-c4cccs4)cnc3cc2n1C` are 114%, 100% and 94%.
In the case of `O=Nc1c(-c2c(O)[nH]c3ccccc23)[nH]c2ccccc12`, the figures for the residual activity in test [1], in [2] and in test [3] were 95%, 84% and 89%, respectively.
For `CC(C)n1cnc2c(NCc3ccccc3)nc(NCCCO)nc21` the same measures were 100%, 101% and 89%.
In the same order, the values of `O=C1NC(=O)/C(=C\c2ccc3nccnc3c2)S1` are 100%, 61% and 114%.
In the same order, the values of `CC(C)(C)n1nc(Cc2cccc3ccccc23)c2c(N)ncnc21` are 100%, 98% and 106%.
For the molecule `Ic1cccc(CSc2nnc(-c3ccncc3)o2)c1`, the values for the residual activity in [1], in test [2] and in test [3] were 88%, 93% and 91%, respectively.
For the molecule `Cn1cc(/C=C2\C(=O)Nc3ccc(S(N)(=O)=O)cc32)c2ccccc21`, the figures for the residual activity in [1], in test [2] and in [3] were 99%, 104% and 112%, respectively.
For `O=c1cc(-c2cccc3c2Sc2ccccc2S3)oc(N2CCOCC2)c1` the same measures were 104%, 101% and 101%.
For `COc1cc2ncnc(Nc3ccc(Oc4ccccc4)cc3)c2cc1OC` the same measures were 108%, 101% and 110%.
For `CCCC(=O)Oc1ccc2[nH]c(C(=O)c3cc4ccccc4[nH]3)cc2c1` the same measures were 96%, 98% and 94%.
Turning to `CN(C)c1ccc(/C=C2\C(=O)Nc3ccccc32)cc1`, the residual activity in [1] worked out at 113%; in [2], 83%; in test [3], 106%.
`COc1cc2ncnc(N3CCN(C(=O)Nc4ccc(Oc5ccccc5)cc4)CC3)c2cc1OC`: the results for the residual activity in test [1], in test [2] and in [3] were 93%, 99% and 104%, respectively.
In the same order, the values of `O=C1Nc2cc(Br)ccc2/C1=C1/Nc2ccccc2/C1=N\O` are 95%, 94% and 86%.
For `O=c1c2ccccc2[nH]c(=S)n1CCN1CCC(=C(c2ccc(F)cc2)c2ccc(F)cc2)CC1` the same measures were 115%, 90% and 118%.
For `COc1ccc(OC)c2c(=S)c3ccccc3[nH]c12` the same measures were 95%, 91% and 112%.
`Nc1nc(Nc2ccc(S(N)(=O)=O)cc2)nn1C(=S)Nc1c(F)cccc1F`: the residual activity came out at 56% in test [1], 69% in test [2] and 88% in test [3].
For `Cn1cnc2cc3c(Nc4cccc(Br)c4)ncnc3cc21` the same measures were 104%, 89% and 107%.
For `Cc1ccc(S(=O)(=O)/C=C/C#N)cc1` the same measures were 92%, 92% and 103%.
On to `Nc1ncnc2c1c(-c1ccc(Oc3ccccc3)cc1)cn2C1CCCC1`, for which the figures for the residual activity in test [1], in test [2] and in test [3] were 99%, 97% and 104%, respectively.
In the same order, the values of `O=C(O)c1ccc2c3c1cccc3c(=O)n1c3ccccc3nc21` are 106%, 102% and 105%.
For `c1ccc2c(-c3ccncc3)c[nH]c2c1` the same measures were 100%, 94% and 101%.
For `COc1ccc2c(c1)c(C1=C(c3c[nH]c4ccccc34)C(=O)NC1=O)cn2CCCN(C)C` the same measures were 100%, 100% and 96%.
Consider `O=c1cc(N2CCOCC2)oc2c1ccc1ccccc12`, for which the residual activity is 104% in test [1], 90% in test [2] and 97% in [3].
For `Oc1c2ccccc2c2c3c(cccc13)N=N2` the same measures were 82%, 61% and 85%.
For `CCC(=O)Nc1ccc2ncnc(Nc3cccc(Br)c3)c2c1` the same measures were 101%, 93% and 105%.
For `Nc1ccc2ncnc(NCCc3ccc(Oc4ccccc4)cc3)c2c1` the same measures were 107%, 108% and 109%.
Turning to `N#C/C(=C(\N)Sc1ccc(N)cc1)c1ccccc1C(F)(F)F`, the residual activity in [1] was 104%; in test [2], 105%; in test [3], 102%.
In the same order, the values of `COc1cc2ncnc(Nc3ccc(O)c(Br)c3)c2cc1OC` are 98%, 97% and 99%.
For `O=C1c2ccccc2-[n+]2ccc3c([nH]c4ccccc43)c21` the same measures were 89%, 100% and 99%.
Turning to `COc1ccc(S(=O)(=O)N(CCO)c2ccccc2CN(C)C/C=C/c2ccc(Cl)cc2)cc1`, the residual activity in test [1] came out at 99%; in test [2] it was 95%; in [3], 98%.
In the same order, the values of `O=C(Nc1cccc(Nc2cc(Nc3cccc(C(F)(F)F)c3)ncn2)c1)C1CC1` are 94%, 92% and 96%.
In the same order, the values of `COc1ccc(CNc2nc(N(CCO)CCO)nc3c2ncn3C(C)C)cc1` are 109%, 99% and 114%.
On to `O=C1Cc2c([nH]c3ccc(Br)cc23)-c2ccccc2N1`, for which the residual activity in test [3] was 91%.
In the case of `CO[C@H]1C[C@@H]2CC[C@@H](C)[C@@](O)(O2)C(=O)C(=O)N2CCCC[C@H]2C(=O)O[C@H]([C@H](C)C[C@@H]2CC[C@@H](O)[C@H](OC)C2)CC(=O)[C@H](C)/C=C(\C)[C@@H](O)[C@@H](OC)C(=O)[C@H](C)C[C@H](C)/C=C/C=C/C=C/1C`, the residual activity was found to be 95% in test [1], 94% in test [2] and 112% in test [3].
On to `CN(C)CCCn1cc(C2=C(c3c[nH]c4ccccc34)C(=O)NC2=O)c2ccccc21`, for which the residual activity in test [1] was determined as 125%; in test [2], 131%; in test [3] it was 101%.
Take `O=C1NC(=O)c2c1c1c3ccccc3n3c1c1c2c2ccccc2n1C1CCC3O1`: the residual activity in [4] is 53%; in test [5], 43%; in test [6], 77%; in [7] it was 61%; in [3], 98%; in test [8], 80%. Besides, the residual activity in [9] was determined as 123%; in test [10] it was 74%; in test [11], 92%; in [12] it was 83%.
With `COc1cc2ncnc(Nc3ccc(NC(=O)c4ccccc4)cc3)c2cc1OC`, the residual activity in [3] was found to be 96%.
For `O=C1NC(=O)/C(=C/c2ccc3c(c2)OC(F)(F)O3)S1`, the residual activity in [1] was 110%; in [2] it was 113%; in test [3] it was 109%.
With `CC(=O)O/N=C1\C(=C2\C(=O)Nc3cc(Br)ccc32)Nc2ccccc21`, the results for the residual activity in test [1], in [2] and in test [3] were 94%, 92% and 114%, respectively.
In the case of `O=C(Nc1cccc(Nc2nccc(Nc3cccc(C(F)(F)F)c3)n2)c1)C1CC1`, the results for the residual activity in [1], in test [2] and in test [3] were 98%, 95% and 126%, respectively.

(Values after ChEMBL document CHEMBL2218924, “A broad activity screen in support of a chemogenomic map for kinase signalling research and drug discovery” (Biochem J, 2013).)
